Out of some 340,000 compounds screened, about 3,300 (0.97%) were called active. Another 9% or so got no clear call; they are omitted. Calls come from the whole dose curve; as a rule, active = well fitted inhibition curve with a large enough effect; inconclusive = small, poorly fitted or top-dose-only effect, or effect the other way; inactive = flat fitted curve, though single readings scatter. The list shows a part of the results.
Test: qHTS Assay for Modulators of miRNAs and/or Inhibitors of miR-21; note: nearly all actives have a fitted effect of over 55% in size
Conditions: HeLa miR-21-FLuc reporter, luciferase luminescence, 48 h; actives lower the signal
Method in brief: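 HeLa cells stably expressing CMV-driven firefly luciferase with a downstream miR-21 binding sequence, endogenously expressing miR-21, were treated with titrations (up to about 40uM final) for 48 hours at 37 degree Celsius. Luciferase luminescence was read after lysis.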
Potency is the fitted concentration of half-maximal effect.

Potency, active:
CC(=O)Nc1ccc(/C=N/NC(=O)c2cccs2)cc1 5.85 µM
CCCn1c(C)cc(/C=C(\C#N)C(=O)OCC(=O)Nc2cc(OC)c(OC)c(OC)c2)c1C 16.5 µM
COc1ccc(CNC(=O)CN2C(=O)CC(c3ccc(C)c(C)c3)=Nc3ccccc32)cc1 11.7 µM
COc1ccc2cc(-c3ccccc3)ncc2c1 0.369 µM
O=C(NCC1CCCO1)c1cc(-c2ccccc2)on1 (stereo not drawn) 7.36 µM
Cc1ccc(/C=N/NC(=O)c2ccoc2C)o1 16.5 µM
CCOC(=O)CCSc1nc(C)c2cc(OC)ccc2n1 8.26 µM
C/C(=N/NC(=O)c1ccoc1C)c1cccc(NC(=O)C(F)(F)F)c1 1.65 µM
COc1cccc(-c2cc(C(=O)NC3CCCCC3)no2)c1 2.07 µM
COc1ccc(-c2noc(-c3cccnc3)n2)cc1OC 6.56 µM
CCOc1ccccc1NC(=O)CN1C(=O)CC(c2ccc(C)c(C)c2)=Nc2ccccc21 8.26 µM
COc1ccc(-c2nc(-c3cccnc3)no2)cc1 0.826 µM
COc1ccc(NC(=S)Nc2ncccc2C)cc1OC 5.21 µM
O=C(N/N=C\C=C\c1ccco1)c1cc(-c2ccc3ccccc3c2)n[nH]1 4.14 µM
CCOC(=O)c1c(C)nc(-c2ccccc2)nc1N 4.65 µM
CC(=O)N1N=C(c2ccc(C)cc2)CC1c1ccc2c(c1)OCO2 (stereo not drawn) 7.36 µM
O=C(/C(C=Nc1ccc(F)cc1)=C(/O)c1ccco1)C(F)(F)F 4.14 µM
Cc1cccc(/C=N\Nc2cn[nH]c(=O)c2Cl)c1 18.5 µM
Cc1nnc(SCc2ccccc2Cl)c2cc3occc3n12 11.7 µM
O=[N+]([O-])c1cccnc1NCCNc1ncc(C(F)(F)F)cc1Cl 2.93 µM
COc1ccc(NC(=O)c2ccccn2)cc1OC 11.7 µM
O=C(COc1ccc2c(c1)OCO2)Nc1cccc(F)c1 8.26 µM
Cc1ccc(/C=N\Nc2cn[nH]c(=O)c2Cl)cc1 14.7 µM
COc1ccc(-c2nc(-c3cccnc3)no2)cc1OC 16.5 µM
Fc1ccc(-c2nnc(Cc3ccc(Cl)cc3)o2)cc1 10.4 µM
Cc1ccc(OCc2ccc(Br)cc2)c([N+](=O)[O-])n1 2.61 µM
CC(=O)COc1ccc2c3c(c(=O)oc2c1C)CCCCC3 3.29 µM
CSc1ccc(/C=N/NC(=O)c2cccs2)cc1 1.31 µM
Cc1nc2ccc(NC(=O)c3ccccc3)cc2s1 5.85 µM
O=C(COc1ccc2c(c1)OCO2)Nc1ccccc1C(F)(F)F 16.5 µM
Cc1cn2c(=O)cc(COC(=O)c3cccc(NC(=O)COc4ccccc4Cl)c3)nc2s1 0.329 µM
C=CCN1C(=O)C(=O)N(Cc2nc3ccccc3s2)C1=O 11.7 µM
C=C(C)CNC(=O)CCc1nnc(Cc2cccc(C(F)(F)F)c2)o1 11.7 µM
C=CCc1c(C)nc2c(-c3ccccc3)cnn2c1N1CCOCC1 1.65 µM
CCN(C(=O)c1cc2ccccc2oc1=O)c1ccccc1 6.56 µM
O=C(c1ccncc1)N1N=C(c2ccc(Cl)cc2)CC1c1ccccc1O (stereo not drawn) 6.56 µM
COc1ccc(C(=O)Nc2ccc(N3CCCC3)cc2)cc1OC 4.65 µM
CC(=O)Nc1nnc(COc2ccc(Cl)cc2)s1 3.29 µM
O=C(NCCc1ccccc1)c1cc(-c2ccco2)on1 3.29 µM
CCOC(=O)c1ccc(NC(=O)C(CC)Sc2nc3ncccc3o2)cc1 (stereo not drawn) 4.65 µM
COc1ccccc1Nc1ncc2c(n1)CCN(CC(C)C)C2 6.56 µM
CC1CCN(C(=O)c2cc(-c3ccco3)on2)CC1 3.69 µM
Cc1nc(-c2ccccc2)sc1-c1nnc(C2CC2)o1 4.65 µM
Cc1cc(C(=O)CN2C(=O)NC3(CCCCC3C)C2=O)c(C)n1Cc1cccs1 (stereo not drawn) 5.21 µM
COc1ncccc1-c1nnn(-c2ccc(C)cc2)n1 1.47 µM
CCOc1ccc(NC(=O)NC2CCCCCCC2)cc1 2.93 µM
COc1ccccc1N1CCN(C(=S)NC(=O)/C=C/c2ccccc2)CC1 9.27 µM
Cc1ccc(OCC(=O)Nc2cccc(C(=O)OCc3cc(=O)n4nc(C)sc4n3)c2)cc1 0.736 µM
CSc1ncccc1C(=O)OCC(=O)c1cc(C)n(CC2CCCO2)c1C (stereo not drawn) 0.464 µM
Cc1nc2c(-c3ccccc3)cnn2c(N2CCOCC2)c1C 2.33 µM
Cc1ccc(NC(=S)c2ccccc2)cc1 4.14 µM
COc1c(O)cc2oc(-c3ccc(O)cc3)cc(=O)c2c1O 2.33 µM
CN(C)c1ccc(CNc2nc(-c3ccco3)nn2S(C)(=O)=O)cc1 7.36 µM
CCN(CC)S(=O)(=O)c1nnc(NC(=O)COc2ccc(Cl)cc2)s1 0.521 µM
O=C(NC(=S)NC1CCCCCC1)c1cncc(Br)c1 9.27 µM
Cc1ccc(CC(=O)O/N=C(\N)c2ccccn2)cc1 4.14 µM
Cc1ccc(NC(=O)NCc2c(C)nn(C)c2C)cc1Cl 5.21 µM
CC(C)c1ccc(NC(=O)Cn2ncc3ccccc32)cc1 7.36 µM
CNc1cccc2c1C(=O)c1ccccc1C2=O 11.7 µM
Cc1cc(SCCOc2ccccc2)nc(N)n1 16.5 µM
c1ccc(NCC2OCc3ccccc3CO2)cc1 4.65 µM
COc1ccccc1C(=O)N/N=C/c1ccc2c(c1)OCO2 3.29 µM
CCCc1cc(C(=O)Nc2ccc(CC)cc2)no1 5.21 µM
O=C(/C=C/c1ccc(F)cc1)NC(=S)N1CCN(c2ccccn2)CC1 13.1 µM
Cc1ccc(CONC(=O)c2ccccc2)cc1 18.5 µM
C/C(=N\Nc1nncc2ccccc12)c1ccc(C(C)(C)C)cc1 7.36 µM
CC(=O)Nc1cc2nn(-c3ccccc3)nc2cc1Cl 0.464 µM
COc1nc(Nc2cccc(C(F)(F)F)c2)nc(OC)n1 14.7 µM
